Mtb UGM inh = inhibitors of M. tuberculosis UDP-galactopyranose mutase | P9WIQ1 | purified UGM, fluorescence polarization probe displacement | inhibition, % at 10 µM | 320,000 tested, 0.06% active | AID 504406; in the data active means inhibition above about 10%, passing the limit was not always enough
Rv3671c inh = inhibitors of M. tuberculosis serine protease Rv3671c; P9WHR9; inhibition, % at 5.96 µM; 320,000 tested, 0.048% active; AID 2606; in the data active means inhibition above about 38%;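 further: extracellular domain of Rv3671c used as enzyme; 0% = enzyme with DMSO and 100% = no enzyme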
Mtb bLac sens = beta-lactam sensitization of Mtb H37Rv. M. tuberculosis H37Rv growth with meropenem, percent inhibition. inhibition, % at 25 µM. 330,000 tested, 0.27% active. AID 434955; call rule not given here;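 further: growth measured after seven days incubation then overnight dye step; 0% = bacteria only wells and 100% = bacteria with antibiotic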
FBA Mtb inh = inhibitors of M. tuberculosis fructose-bisphosphate aldolase. P9WQA3. purified M. tuberculosis FBA, fluorescence read-out. inhibition, % at 1 µM. 360,000 tested, 2.3% active. AID 588726;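 further: 0% = vehicle and 100% = reference inhibitor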
Target sequence (P9WQA3 whole entry, looked up): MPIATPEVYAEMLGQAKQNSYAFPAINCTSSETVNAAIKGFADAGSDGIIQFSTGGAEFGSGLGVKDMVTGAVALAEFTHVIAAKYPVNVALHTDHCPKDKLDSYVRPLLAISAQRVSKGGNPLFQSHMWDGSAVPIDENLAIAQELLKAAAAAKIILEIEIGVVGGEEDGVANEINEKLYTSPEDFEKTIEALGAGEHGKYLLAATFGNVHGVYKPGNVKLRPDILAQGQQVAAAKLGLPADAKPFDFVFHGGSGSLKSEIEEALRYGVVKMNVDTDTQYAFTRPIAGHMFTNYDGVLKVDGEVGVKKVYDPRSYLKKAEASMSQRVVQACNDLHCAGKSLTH
GDH-TPI counter-1 = counter-screen for M. tuberculosis FBA inhibitors: GDH-TPI coupled enzymes; GDH-TPI coupled enzyme counterscreen, NADH absorbance; inhibition, % at 4.8 µM; 360,000 tested, 1.2% active; AID 588335; in the data active means inhibition above about 30%;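 further: 0% = DMSO wells and 100% = wells lacking the enzyme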
SSB-PriA inh = blocks PriA binding to SSB C-terminal tail. 430,000 tested, 0.6% active. inhibition, % at 33 µM. AlphaScreen SSBct-PriA binding, biotinylated peptide; in the data active means inhibition mostly above about 37%, no sharp cut-off; inactive means mostly below about 20%;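 further: plate controls were negative control peptide for no effect and reference peptide for full effect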
Mtb FBA confirm = confirmation of M. tuberculosis fructose-bisphosphate aldolase inhibitors; shares compounds with FBA Mtb inh; purified M. tuberculosis FBA, fluorescence read-out; inhibition, % at 1 µM; 5,600 tested, 78% active;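 further: 0% = vehicle wells and 100% = reference inhibitor wells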
GDH-TPI counter-2 = inhibits GDH-TPI coupling enzymes, flagging Mtb FBA hits | 5,600 tested, 81% active | inhibition, % at 1 µM | shares compounds with FBA Mtb inh | GDH-TPI coupled enzyme counterscreen, fluorescence; in the data active means inhibition above about 10%
* hit, by the source's call. Most compounds without a hit are left out; they make up all but 3.2% or so of the library. Unless noted, no stated cut-off is given here; in the data, active means inhibition above about 27%; inactive means the rest.

For Cc1ccc(C2=NOC3(CC(=O)N(c4ccc(C)cc4)C3=O)C2)cc1 (stereo not drawn) the results were Mtb UGM inh 3.0, Rv3671c inh 8.3, Mtb bLac sens -2.2, FBA Mtb inh 28.6*, GDH-TPI counter-1 27.9, SSB-PriA inh -10.6, Mtb FBA confirm 42.5* and GDH-TPI counter-2 38.5*.
Screening Cc1ccc(S(=O)(=O)NN=Cc2cn(CC(N)=O)c3ccccc23)cc1C returned SSB-PriA inh -5.4.
For COc1ccc(/C=C/C(=O)/C=C/c2ccc(OC)cc2)cc1 the results were SSB-PriA inh 3.0.
`COc1ccc(-n2cnc3cc(NS(=O)(=O)c4ccc(C)cc4)ccc32)cc1` gave Mtb UGM inh 1.6, Rv3671c inh -23.4, Mtb bLac sens 31.3, FBA Mtb inh -0.2 and GDH-TPI counter-1 -5.5.
COc1ccccc1/C=C/C=N/NC(=O)Cc1cccn1C was read as Mtb UGM inh -0.1, Rv3671c inh 3.9, Mtb bLac sens 8.2, FBA Mtb inh 77.8*, GDH-TPI counter-1 50.9*, Mtb FBA confirm active and GDH-TPI counter-2 active.
O=S(=O)(c1ccc2c(c1)CCCC2)N1CCC(Oc2ncccc2Cl)CC1 was read as SSB-PriA inh -5.0.
For COc1nc(C)cc2c1NCCC2 the results were SSB-PriA inh -4.0.
CCNC(=O)/C(C#N)=C/c1c(N2CCN(C)CC2)nc2c(C)cccn2c1=O was read as Mtb UGM inh -1.4, Rv3671c inh -3.0, Mtb bLac sens -0.9, FBA Mtb inh 58.7*, GDH-TPI counter-1 3.5, SSB-PriA inh -9.0, Mtb FBA confirm 96.2* and GDH-TPI counter-2 73.0*.
Screening c1ccc(CCCc2nc(-c3cccnc3)no2)cc1 returned Mtb UGM inh 0.3, Rv3671c inh 3.0, Mtb bLac sens 0.5, FBA Mtb inh 77.0*, GDH-TPI counter-1 -3.1, SSB-PriA inh -34.0, Mtb FBA confirm 51.6* and GDH-TPI counter-2 36.8*.
`COc1cc2nc3occc3c(OC)c2cc1OC` gave Mtb UGM inh 1.0, Rv3671c inh -0.6, Mtb bLac sens 6.7, FBA Mtb inh 9.0, GDH-TPI counter-1 13.9 and SSB-PriA inh 18.0.
CN(C)C(CNC(=O)C(=O)Nc1cccc(F)c1)c1cccc2ccccc12 (stereo not drawn) was read as SSB-PriA inh 8.0.
Screening O=c1nc(-c2ccccc2)n(-c2ccccc2)[nH]1 returned Mtb UGM inh 0.9, Rv3671c inh -0.7, Mtb bLac sens 8.7, FBA Mtb inh 38.8*, GDH-TPI counter-1 -3.8, SSB-PriA inh -12.4, Mtb FBA confirm 156.5* and GDH-TPI counter-2 128.8*.
Nc1c(C(=O)NCc2ccc(F)cc2)c2nc3ccccc3nc2n1CCCN1CCOCC1 was read as Mtb UGM inh 1.1, Rv3671c inh 14.1, Mtb bLac sens 100.0, FBA Mtb inh 47.9*, GDH-TPI counter-1 10.8, SSB-PriA inh -26.8, Mtb FBA confirm active and GDH-TPI counter-2 active.
Cc1ccccc1-c1nc(NCCN(C)C)nc2ccsc12 was read as FBA Mtb inh 2.7 and GDH-TPI counter-1 3.1.
O=C(O)CCC(=O)Nc1nc2nccc(-c3ccccc3)n2n1 was read as Mtb UGM inh 0.2, Rv3671c inh -1.8, Mtb bLac sens -4.3, FBA Mtb inh 45.3*, GDH-TPI counter-1 11.7, SSB-PriA inh -7.5, Mtb FBA confirm active and GDH-TPI counter-2 181.4*.
`O=C(O)CN1C(=O)/C(=C/c2ccccc2Br)Oc2ccccc21` gave Mtb UGM inh 0.0, Rv3671c inh 3.3, Mtb bLac sens -1.4, FBA Mtb inh 83.1*, GDH-TPI counter-1 8.2, SSB-PriA inh -0.8, Mtb FBA confirm -4.9 and GDH-TPI counter-2 -5.1.
For CC1(C)Oc2cc3oc(C(=O)O)cc(=O)c3cc2-c2ccccc21 the results were FBA Mtb inh 94.7*, GDH-TPI counter-1 18.6, Mtb FBA confirm 19.2 and GDH-TPI counter-2 6.2.
`CC(C)c1cc(Cn2c3ccccc3c(=O)n2C(C)CBr)on1` (stereo not drawn) gave FBA Mtb inh 95.7*, Mtb FBA confirm 69.8* and GDH-TPI counter-2 45.8*.
For COc1cccc(OCC(=O)NCc2ccccc2)c1 the results were SSB-PriA inh -4.0.
For Cc1cc(C)c(N)c(C(=O)O)c1 the results were Mtb UGM inh -1.6, Rv3671c inh -2.6, Mtb bLac sens 6.8, FBA Mtb inh 47.6*, GDH-TPI counter-1 -8.6, SSB-PriA inh -2.4, Mtb FBA confirm active and GDH-TPI counter-2 active.
`CC(C)CN1Cc2cc(-c3ccccc3)ccc2-n2nncc2C1` gave FBA Mtb inh 31.1*, Mtb FBA confirm active and GDH-TPI counter-2 active.
Screening CCCN(CCC)CCNC(=O)c1cc2c(=O)n(CC)c3ccccc3c2s1 returned Mtb UGM inh -0.2, Rv3671c inh -1.1, Mtb bLac sens 5.0, FBA Mtb inh 27.9*, GDH-TPI counter-1 22.5, SSB-PriA inh -3.5, Mtb FBA confirm 63.5* and GDH-TPI counter-2 54.9*.
Screening c1coc(-c2cc(C3CCNCC3)[nH]n2)c1 returned Mtb UGM inh -1.4, Rv3671c inh 13.6, Mtb bLac sens -2.7, FBA Mtb inh 1.2, GDH-TPI counter-1 -3.0 and SSB-PriA inh -13.9.
Clc1ccc(-c2nc3cnccn3c2Nc2ccc3c(c2)OCO3)cc1 was read as Mtb UGM inh -1.7, Rv3671c inh 4.0, Mtb bLac sens 10.9, FBA Mtb inh 4.4, GDH-TPI counter-1 10.1 and SSB-PriA inh 17.8.
Screening COc1cccc(OCCn2cnc3ccccc32)c1 returned SSB-PriA inh -6.0.

Bioassay records from PubChem.
